Results filed as inconclusive are left out. Some structures have more than one record in an assay (separate samples or runs), and their calls can disagree. Active and inactive are the calls of the source. How the source made its calls, unless noted: active means hit-call score of the fitted dose curve at least 0.9, where 1 is the maximum; inconclusive means response in the unintended direction; inactive means score below 0.9.

A short description of test [1]: ATG_GRE_CIS: Attagene CIS-FACTORIAL HepG2 Assay for human Glucocorticoid Response Elements (GRE) (AID 2282947; active means hit-call score of the fitted dose curve at least 0.9, where 1 is the maximum; inactive means score below 0.9). To be noted: HepG2 GRE cis-reporter, Attagene multiplex mRNA; actives raise or lower the signal. The method in brief:
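HepG2, transient cis-reporter transfection, 24 h. Reporter mRNA: RT-PCR then CE, fluorescence. Fit both directions vs DMSO.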

Test [2] can be described thus: ATG_PBREM_CIS: Attagene CIS-FACTORIAL HepG2 Assay for human Phenobarbital-responsive Enhancer Module (PBREM) (AID 2282955; active means hit-call score of the fitted dose curve at least 0.9, where 1 is the maximum; inactive means score below 0.9). To be noted: HepG2 PBREM cis-reporter, Attagene multiplexed transcription; actives raise or lower the signal. The method in brief:
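Multiplexed cis-reporter readout in human hepatoma HepG2 cells; PBREM-regulated transcript quantified after 24 h exposure by fluorescent RT-PCR fragment analysis. Signal changes up or down fitted relative to DMSO.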

Test [3] in a line: ATG_RORE_CIS: Attagene CIS-FACTORIAL HepG2 Assay for human RAR-related Orphan Receptor Element (RORE) (AID 2282959; active means hit-call score of the fitted dose curve at least 0.9, where 1 is the maximum; inactive means score below 0.9). As to conditions: HepG2 Attagene cis-factorial RORE reporter, mRNA; actives raise or lower the signal. The method in brief: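 Transfect HepG2 with MRTUs; treat 24 h; extract RNA; RT with oligo(dT); PCR with reporter-specific primers; 6-FAM primer extension; HpaI digest 2 h at 37 C; capillary electrophoresis. Fit vs DMSO, bidirectional.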

A short description of test [4]: ATG_M_06_TRANS: Attagene TRANS-FACTORIAL HepG2 Assay for M06 Transcription Factor (Internal Marker) (AID 2282983).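 Further: reporter transcript level by RT-PCR then capillary electrophoresis fluorescence.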 To be noted: HepG2 Attagene TRANS M06 internal marker reporter. The method in brief: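 Read-out: fluorescent reporter cDNA fragments resolved by capillary electrophoresis after RT-PCR and HpaI cut. Source cells were HepG2 carrying transfected multi-reporter GAL4 constructs, dosed 24 h. Increase over DMSO control analysed.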

Test [5] in a line: ATG_M_32_TRANS: Attagene TRANS-FACTORIAL HepG2 Assay for M32 Transcription Factor (Internal Marker) (AID 2282984).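 Further: transcript level of a background control reporter unit measured by RT-PCR and capillary electrophoresis.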 As to conditions: HepG2 Attagene TRANS M32 internal marker reporter. The method in brief: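 Fluorescence-detected mRNA induction, HepG2 liver cells, 24 h after dosing. Multiple GAL4-UAS reporter units introduced by transient transfection; background-control endpoint analysed for gain of signal against DMSO.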

Test [6] concerns the target Transcriptional activator Myb (Homo sapiens) (UniProt P10242). As to the kind of experiment: ATG_Myb_CIS: Attagene CIS-FACTORIAL HepG2 Assay for human Myeloblastosis (Myb) Proto-Oncogene Transcription Factor (AID 2282986; active means hit-call score of the fitted dose curve at least 0.9, where 1 is the maximum; inactive means score below 0.9). As to conditions: HepG2 Attagene CIS-FACTORIAL Myb reporter transcription; actives raise or lower the signal. The method in brief: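 Using HepG2 liver cells bearing transiently transfected cis-promoter reporter constructs, the assay measures induction or loss of reporter mRNA after 24 hours of dosing. Detection used fluorescently labeled RT-PCR products separated by capillary electrophoresis.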

The target of test [7] is Cellular tumor antigen p53 (Homo sapiens) (UniProt P04637). As to the kind of experiment: TOX21_p53_BLA_p3_ratio: Tox21 HCT-116 p53 Agonism Beta-lactamase Assay, Ratio, Phase 3 (AID 2283596). The method in brief:
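Cells were seeded at 4000/well, rested 5 h at 37C, then dosed with DMSO compound solutions (217-fold dilution) for 16 h. CCF4-AM substrate was loaded for 2 h at room temperature, and the 460/530 nm emission ratio was fitted for gain of signal versus DMSO.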

The nature of test [8]: TOX21_p53_BLA_p4_viability: Viability Assessment in the Tox21 HCT-116 p53 Agonism Beta-lactamase Assay, Phase 4 (AID 2283597).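 Further: hits lower the luminescence signal meaning cytotoxicity.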 The method in brief:
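ATP content by CellTiter-Glo luminescence, 30 min RT, read after the beta-lactamase ratio step. Cells: HCT116, 4000/well, compound added after 5 h, exposure 16 h at 37C. Signal loss = reduced viability.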

The target in test [9] is Cellular tumor antigen p53 (Homo sapiens) (UniProt P04637). As to the kind of experiment: TOX21_p53_BLA_p5_ratio: Tox21 HCT-116 p53 Agonism Beta-lactamase Assay, Ratio, Phase 5 (AID 2283599). The method in brief: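 HCT-116 cells carrying a p53-inducible beta-lactamase reporter were seeded at 4000 cells/well and dosed after 5 h with compound in DMSO (217-fold dilution). After 16 h at 37C, CCF4-AM substrate was added for 2 h, and the 460/530 nm emission ratio was scored as gain-of-signal versus DMSO.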
Cellular tumor antigen p53 (Homo sapiens), sequence (P04637 whole entry, looked up): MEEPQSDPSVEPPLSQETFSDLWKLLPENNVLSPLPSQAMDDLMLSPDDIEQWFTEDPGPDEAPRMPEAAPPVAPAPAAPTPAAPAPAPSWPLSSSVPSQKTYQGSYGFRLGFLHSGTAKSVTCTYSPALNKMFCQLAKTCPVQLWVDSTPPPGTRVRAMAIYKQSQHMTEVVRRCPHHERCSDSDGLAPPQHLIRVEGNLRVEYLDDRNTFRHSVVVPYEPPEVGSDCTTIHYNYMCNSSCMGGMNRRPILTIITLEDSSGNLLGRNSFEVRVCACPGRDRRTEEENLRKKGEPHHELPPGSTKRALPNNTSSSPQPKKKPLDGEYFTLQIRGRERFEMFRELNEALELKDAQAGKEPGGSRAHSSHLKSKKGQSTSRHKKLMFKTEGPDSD

Test [10] has the same target. The experiment in a line: TOX21_p53_BLA_p4_ratio: Tox21 HCT-116 p53 Agonism Beta-lactamase Assay, Ratio, Phase 4 (AID 2283601). The method in brief: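 HCT116 cells carrying an inducible beta-lactamase reporter were plated at 4000 cells/well, rested 5 h, then exposed to compounds in DMSO (217-fold dilution) for 16 h at 37C. CCF4-AM substrate was loaded 2 h at room temperature; 460/530 nm emission ratio scored gain-of-signal versus DMSO.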

Test [11] concerns the target Signal transducer and activator of transcription 3 (Homo sapiens) (UniProt P40763). As to the kind of experiment: ATG_STAT3_CIS: Attagene CIS-FACTORIAL HepG2 Assay for human Signal Transducer and Activator of Transcription 3 (STAT3) (AID 2282963; active means hit-call score of the fitted dose curve at least 0.9, where 1 is the maximum; inactive means score below 0.9). To be noted: HepG2, Attagene cis-factorial STAT3 reporter transcription; actives raise or lower the signal. The method in brief:
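Uses human liver HepG2 transiently carrying cis-regulated reporter transcription units. Following 24 h dosing, reporter mRNA induction was detected by RT-PCR and capillary electrophoresis, analysed bidirectionally versus DMSO.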

A short description of test [12]: ATG_NFI_CIS: Attagene CIS-FACTORIAL HepG2 Assay for human Nuclear Factor I (NFI) (AID 2282989; active means hit-call score of the fitted dose curve at least 0.9, where 1 is the maximum; inactive means score below 0.9). To be noted: HepG2 cis-regulatory reporter, NFI response element transcription; actives raise or lower the signal. The method in brief: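 HepG2, transient MRTU, 24 h exposure; RNA→cDNA→PCR→FAM label→HpaI→CE fluorescence. Bidirectional fit, DMSO = baseline.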
Test [13] concerns the target human Retinoid X Receptor beta (RXRb), RXRB (gene 6257) (UniProt P28702). The experiment in a line: ATG_RXRb_TRANS: Attagene TRANS-FACTORIAL HepG2 Assay for human Retinoid X Receptor beta (RXRb) (AID 2283013). The method in brief: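 Read-out: reporter mRNA induction via RT-PCR plus capillary electrophoresis fluorescence, analysed as signal increase relative to DMSO. Cells were human HepG2, transiently transfected with GAL4-UAS reporter constructs and chimeric receptor-Gal4 fusions, dosed for 24 h.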

Test [14] concerns the target Transcription factor Sp1 (Homo sapiens) (UniProt P08047). As to the kind of experiment: ATG_Sp1_CIS: Attagene CIS-FACTORIAL HepG2 Assay for human Specificity Protein 1 (Sp1) (AID 2282961; active means hit-call score of the fitted dose curve at least 0.9, where 1 is the maximum; inactive means score below 0.9). To be noted: HepG2 Sp1 cis-reporter transcription, actives raise or lower the signal. The method in brief:
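Chemicals are dosed onto HepG2 cells transfected with multiple cis-promoter reporter constructs, and after 24 h reporter RNA is reverse-transcribed, PCR-amplified and resolved by capillary electrophoresis for fluorescence quantitation; activity is scored up or down against DMSO.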

Test [15] concerns the target Peroxisome proliferator-activated receptor gamma (Homo sapiens) (UniProt P37231). The experiment in a line: ATG_PPARg_TRANS: Attagene TRANS-FACTORIAL HepG2 Assay for human Peroxisome Proliferator-activated Receptor-gamma (PPARg) (AID 2283007). The method in brief:
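Chimeric NR-Gal4 transactivation is measured in transiently transfected HepG2 cells by reporter mRNA induction at 24 h. Detection uses RT-PCR with fluorescent labelling and capillary electrophoresis; DMSO defines baseline.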

A short description of test [16]: ACEA_ER_AUC_viability: ACEA Biosciences xCELLigence Real-Time Cell Analysis on Estrogen Receptor Agonism for Viability (AID 2283782).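 Further: hit means loss of impedance signal meaning reduced cell growth or viability.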 The method in brief: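 Continuous-exposure impedance cell analysis uses T-47D cells in charcoal-stripped serum, eight 1:4 dilutions topping at 100 uM final, biological duplicate. Area under the growth curve at 80 h is fitted against DMSO baseline.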

The target in test [17] is Hepatocyte nuclear factor 4-alpha (Homo sapiens) (UniProt P41235). As to the kind of experiment: ATG_HNF4a_TRANS: Attagene TRANS-FACTORIAL HepG2 Assay for human Hepatocyte Nuclear Factor 4 alpha (HNF4a) (AID 2282982). To be noted: HepG2 HNF4a transactivation reporter, mRNA readout. The method in brief:
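Using HepG2 liver cells transfected with GAL4-UAS reporter units, chemical-induced mRNA increases were assessed after 24 hours. Fluorescent RT-PCR fragments were separated by capillary electrophoresis and compared with DMSO negative controls.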

The nature of test [18]: TOX21_p53_BLA_p2_viability: Viability Assessment in the Tox21 HCT-116 p53 Agonism Beta-lactamase Assay, Phase 2 (AID 2283591).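 Further: actives lower the ATP signal meaning cytotoxicity.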 The method in brief:
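HCT-116 p53-bla cells (4000/well) rested 5 h at 37C, then received compounds in DMSO (217-fold dilution) for 16 h at 37C, 5% CO2. After the CCF4 read, CellTiter-Glo was added; ATP luminescence was read after 30 min at room temperature.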

The target in test [19] is Cellular tumor antigen p53 (Homo sapiens) (UniProt P04637). The experiment in a line: TOX21_p53_BLA_p2_ratio: Tox21 HCT-116 p53 Agonism Beta-lactamase Assay, Ratio, Phase 2 (AID 2283592). The method in brief: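 Readout: blue/green (460/530 nm) FRET emission ratio after 2 h CCF4-AM loading at room temperature, excitation 405 nm. HCT116 p53 bla cells, 16 h compound exposure at 37C, 5% CO2; agonist direction fitted against DMSO baseline.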

A short description of test [20]: TOX21_p53_BLA_p5_viability: Viability Assessment in the Tox21 HCT-116 p53 Agonism Beta-lactamase Assay, Phase 5 (AID 2283600). The method in brief: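 ATP luminescence (CellTiter-Glo, 30 min, RT) served as the viability read-out, with loss of signal indicating cytotoxicity. Compounds in DMSO were pinned at a 217-fold dilution onto 4000 cells/well and incubated 16 h, 37C.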

human Retinoid X Receptor beta (RXRb), RXRB (gene 6257), sequence (P28702 whole entry, looked up, the tested form may be a part): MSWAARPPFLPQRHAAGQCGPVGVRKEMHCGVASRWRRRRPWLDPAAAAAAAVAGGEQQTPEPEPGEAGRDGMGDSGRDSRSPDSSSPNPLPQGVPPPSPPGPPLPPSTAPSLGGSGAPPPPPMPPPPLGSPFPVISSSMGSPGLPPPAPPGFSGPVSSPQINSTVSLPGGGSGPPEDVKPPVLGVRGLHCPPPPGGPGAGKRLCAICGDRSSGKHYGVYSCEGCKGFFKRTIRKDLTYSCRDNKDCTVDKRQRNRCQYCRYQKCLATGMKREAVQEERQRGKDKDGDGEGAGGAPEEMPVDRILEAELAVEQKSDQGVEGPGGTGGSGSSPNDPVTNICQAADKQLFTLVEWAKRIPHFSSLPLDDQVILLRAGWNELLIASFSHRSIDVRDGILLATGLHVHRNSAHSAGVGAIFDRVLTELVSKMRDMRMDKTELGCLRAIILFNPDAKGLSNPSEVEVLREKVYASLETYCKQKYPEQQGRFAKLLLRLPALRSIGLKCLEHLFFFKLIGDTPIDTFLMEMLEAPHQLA
Signal transducer and activator of transcription 3 (Homo sapiens), sequence (P40763 whole entry, looked up): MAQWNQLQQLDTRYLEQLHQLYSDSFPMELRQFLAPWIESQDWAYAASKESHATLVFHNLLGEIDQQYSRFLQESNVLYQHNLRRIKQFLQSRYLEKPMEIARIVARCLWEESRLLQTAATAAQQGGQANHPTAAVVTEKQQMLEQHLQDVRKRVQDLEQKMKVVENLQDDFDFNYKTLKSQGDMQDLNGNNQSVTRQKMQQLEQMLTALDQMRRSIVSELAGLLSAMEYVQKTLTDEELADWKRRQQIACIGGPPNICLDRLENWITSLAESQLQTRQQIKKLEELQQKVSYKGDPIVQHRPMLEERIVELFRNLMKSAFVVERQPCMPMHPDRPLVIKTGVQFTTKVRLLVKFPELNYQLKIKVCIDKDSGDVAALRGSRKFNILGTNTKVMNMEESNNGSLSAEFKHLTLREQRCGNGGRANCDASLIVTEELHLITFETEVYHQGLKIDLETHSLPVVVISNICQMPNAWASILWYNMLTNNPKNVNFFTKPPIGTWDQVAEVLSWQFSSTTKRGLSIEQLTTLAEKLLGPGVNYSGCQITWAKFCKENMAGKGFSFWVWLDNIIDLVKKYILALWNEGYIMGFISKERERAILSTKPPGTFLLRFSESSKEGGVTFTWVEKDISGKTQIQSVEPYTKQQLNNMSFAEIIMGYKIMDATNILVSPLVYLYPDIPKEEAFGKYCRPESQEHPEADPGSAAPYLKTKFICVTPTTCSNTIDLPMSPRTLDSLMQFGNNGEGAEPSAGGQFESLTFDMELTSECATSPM
Transcription factor Sp1 (Homo sapiens), sequence (P08047 whole entry, looked up): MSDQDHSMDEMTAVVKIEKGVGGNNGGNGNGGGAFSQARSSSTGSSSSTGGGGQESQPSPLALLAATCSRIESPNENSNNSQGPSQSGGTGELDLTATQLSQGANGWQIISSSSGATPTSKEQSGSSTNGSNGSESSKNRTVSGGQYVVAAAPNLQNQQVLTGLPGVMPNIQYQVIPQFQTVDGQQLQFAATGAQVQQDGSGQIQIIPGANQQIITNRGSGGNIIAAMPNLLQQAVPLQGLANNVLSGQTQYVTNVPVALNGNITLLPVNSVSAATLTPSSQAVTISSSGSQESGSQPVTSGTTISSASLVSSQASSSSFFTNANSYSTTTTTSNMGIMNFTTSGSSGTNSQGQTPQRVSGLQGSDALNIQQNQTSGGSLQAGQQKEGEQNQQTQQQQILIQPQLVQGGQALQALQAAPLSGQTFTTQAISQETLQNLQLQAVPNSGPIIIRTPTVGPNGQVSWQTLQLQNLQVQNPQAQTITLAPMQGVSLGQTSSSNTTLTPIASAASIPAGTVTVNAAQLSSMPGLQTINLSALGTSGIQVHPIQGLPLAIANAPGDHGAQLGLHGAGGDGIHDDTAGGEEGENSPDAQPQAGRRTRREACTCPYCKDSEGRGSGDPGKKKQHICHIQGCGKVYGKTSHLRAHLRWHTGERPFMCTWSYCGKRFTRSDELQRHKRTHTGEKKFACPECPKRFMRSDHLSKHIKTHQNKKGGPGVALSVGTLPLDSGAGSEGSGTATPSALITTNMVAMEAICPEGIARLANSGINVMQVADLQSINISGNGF
Peroxisome proliferator-activated receptor gamma (Homo sapiens), sequence (P37231 whole entry, looked up, the tested form may be a part): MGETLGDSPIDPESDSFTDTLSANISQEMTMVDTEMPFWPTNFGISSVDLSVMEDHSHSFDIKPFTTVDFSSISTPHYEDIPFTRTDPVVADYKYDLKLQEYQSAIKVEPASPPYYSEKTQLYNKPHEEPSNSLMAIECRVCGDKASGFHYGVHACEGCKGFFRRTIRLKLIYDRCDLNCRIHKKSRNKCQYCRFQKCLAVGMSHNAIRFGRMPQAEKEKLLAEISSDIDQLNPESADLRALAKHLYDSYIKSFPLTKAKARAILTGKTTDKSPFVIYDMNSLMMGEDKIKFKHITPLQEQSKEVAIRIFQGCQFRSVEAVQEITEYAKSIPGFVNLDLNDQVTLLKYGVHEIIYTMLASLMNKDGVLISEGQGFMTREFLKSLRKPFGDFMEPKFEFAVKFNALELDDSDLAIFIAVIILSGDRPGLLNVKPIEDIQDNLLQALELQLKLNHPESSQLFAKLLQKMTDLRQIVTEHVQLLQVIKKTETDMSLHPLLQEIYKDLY
Transcriptional activator Myb (Homo sapiens), sequence (P10242 whole entry, looked up): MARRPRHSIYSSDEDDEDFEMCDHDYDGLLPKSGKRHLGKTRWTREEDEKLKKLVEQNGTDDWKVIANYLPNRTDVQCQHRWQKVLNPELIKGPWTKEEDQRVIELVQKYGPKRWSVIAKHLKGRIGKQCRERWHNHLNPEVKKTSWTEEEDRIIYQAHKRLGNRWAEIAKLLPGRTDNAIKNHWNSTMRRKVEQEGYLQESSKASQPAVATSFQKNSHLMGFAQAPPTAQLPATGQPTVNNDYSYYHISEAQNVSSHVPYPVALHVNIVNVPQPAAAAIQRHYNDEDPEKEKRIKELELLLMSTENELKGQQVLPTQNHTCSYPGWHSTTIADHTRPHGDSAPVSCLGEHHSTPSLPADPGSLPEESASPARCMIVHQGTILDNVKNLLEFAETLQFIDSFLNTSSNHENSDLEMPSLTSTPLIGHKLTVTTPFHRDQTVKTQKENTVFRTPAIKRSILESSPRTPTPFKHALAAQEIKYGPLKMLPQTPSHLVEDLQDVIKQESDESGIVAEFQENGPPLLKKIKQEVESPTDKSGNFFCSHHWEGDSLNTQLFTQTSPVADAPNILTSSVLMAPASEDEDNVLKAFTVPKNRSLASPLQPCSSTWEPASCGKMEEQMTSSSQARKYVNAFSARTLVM
Hepatocyte nuclear factor 4-alpha (Homo sapiens), sequence (P41235 whole entry, looked up, the tested form may be a part): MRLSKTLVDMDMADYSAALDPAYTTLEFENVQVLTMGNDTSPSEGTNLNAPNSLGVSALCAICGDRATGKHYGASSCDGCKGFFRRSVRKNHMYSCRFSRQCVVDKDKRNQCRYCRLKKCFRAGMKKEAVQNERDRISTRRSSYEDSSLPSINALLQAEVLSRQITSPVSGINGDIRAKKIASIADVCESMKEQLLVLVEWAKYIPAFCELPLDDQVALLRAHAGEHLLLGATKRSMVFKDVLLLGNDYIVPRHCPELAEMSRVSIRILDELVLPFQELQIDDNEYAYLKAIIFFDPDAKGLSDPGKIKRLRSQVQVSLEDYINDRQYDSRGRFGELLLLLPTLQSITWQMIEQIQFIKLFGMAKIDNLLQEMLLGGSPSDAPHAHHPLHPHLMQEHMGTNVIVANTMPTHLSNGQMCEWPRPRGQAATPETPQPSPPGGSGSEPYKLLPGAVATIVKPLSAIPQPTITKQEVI

For `CNC(=N[N+](=O)[O-])NCC1CCOC1` (centres undefined), the molecule was called inactive in [1], in test [2], in test [3], in test [4], in test [5] and in test [6]. The result in test [7], in test [8], in test [9] and in [10] was inactive.
Turning to `C[N+](C)(C)CC(=O)[O-]`, the molecule was called inactive in test [11], in test [4], in [12] and in test [13].
As to `COC(=O)c1ccccc1S(=O)(=O)NC(=O)Nc1nc(C)cc(C)n1`, the result in test [1], in test [2], in [14], in [11], in test [4] and in test [5] was inactive. Moreover, the outcome in [12], in test [15], in test [13] and in test [16] was inactive.
Take `COc1ccc(CO)cc1`: the result in test [1], in [3], in [11], in test [17], in [4] and in test [5] was inactive. Further, the molecule was called inactive in test [6], in test [12], in test [13], in test [18], in test [19] and in test [7]. For the same molecule, in test [9], the result was inactive.
As for `O=S(=O)(O)O`, the molecule was called inactive in [11], in test [4], in test [12] and in test [13]. Also, the AC50 – broadly, the concentration giving half of the maximal activity seen – in [16] was 6.09 µM (active).
With `CC[N+](=O)[O-]`, the result in [1], in test [2], in test [3], in [14], in test [11] and in test [17] was inactive. Besides, the molecule was called inactive in [4], in test [12], in test [15], in test [13], in [18] and in test [19]. Besides, the result in test [7], in test [9], in test [20] and in [10] was inactive.
In the case of `CCCCCc1cc(O)cc(O)c1`, the outcome in test [2], in test [17], in test [4], in test [5], in test [12] and in test [13] was inactive. Besides, the result in test [19], in test [7], in test [8], in test [9] and in test [10] was inactive. For the same molecule, the AC50 in [15] was 10.5 µM (active); in test [19] it was 83.7 µM (active).
For the molecule `COc1ncc(F)c2nc(S(=O)(=O)Nc3c(F)cccc3F)nn12`, the call in [1], in [2], in test [3], in test [14], in test [17] and in test [6] was inactive. Moreover, the molecule was called inactive in [12].
Consider `Nc1cc(Cl)cc(Cl)c1`, for which the result in [2], in test [3], in [14], in [11], in [17] and in [5] was inactive. The molecule was called inactive in test [6], in [12], in test [13], in [18], in test [19] and in test [7]. Further, the molecule was classed as inactive in [8], in test [9], in test [20], in test [10] and in [16].
As to `O=[N+]([O-])c1cc([N+](=O)[O-])c2ccccc2c1`, the call in test [1], in test [2], in test [3], in test [14], in [11] and in [4] was inactive. Moreover, the outcome in [12], in test [13], in [18], in test [19], in test [7] and in test [8] was inactive. In addition, the result in [9], in [20] and in [10] was inactive. For the same molecule, in test [15], the AC50 was 6.62 µM (active).
`ClCCCCCCCl`: the result in [1], in test [2], in [3], in test [14], in test [11] and in test [4] was inactive. Moreover, the outcome in [5] and in test [13] was inactive.

Source of the values: PubChem BioAssay (EPA / NIEHS).
